Screening data: PubChem BioAssay, National Center for Advancing Translational Sciences (NCATS)
Only some compounds are listed: those with a hit (about 9.2% of all), similar ones and a draw of the others.
NPC1 promoter act: activates the NPC1 promoter; 320,000 compounds, 2.4% hits; Potency, µM (series often up to 9.22 µM), for the others: at the highest dose activation, hits mostly activators; Huh7 NPC1 promoter luciferase reporter, 24 h; also: % of control where 0% means no effect; nearly all actives have a fitted effect of over 60% in size
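Compounds in DMSO were transferred onto Huh7 NPC1-luciferase reporter cells pre-incubated 2 h; after 24 h at 37 °C, Amplite reagent was dispensed and luminescence recorded 10 min later.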
ELG1 genotox: genotoxicity induction in ELG1-luciferase HEK293T cells. HEK293T ELG1-luciferase reporter, luminescence, 16 h. Potency, µM (highest dose often 46 µM), for the others: at the highest dose activity change, positive = activation, most hits filed as activators. 330,000 compounds, 1.3% hits. AID 504466; also: % of control where 0% means no effect; nearly all actives have a fitted effect of over 60% in size
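Genotoxic stress is detected as increased luminescence from luciferase-tagged ELG1 in HEK293T cells, measured with ONE-Glo after a 16 hr treatment at 37 °C.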
Rab9 promoter act: activators of Rab9 promoter | AID 485297 | Potency, µM (top dose mostly 9.22 µM), inactives show at the top dose activation, negative = inhibition, most hits filed as activators | 320,000 compounds, 2.8% hits | Huh7 Rab9 promoter-luciferase reporter, luminescence, 24 h; also: % of control where 0% means no effect; nearly all actives have a fitted effect of over 60% in size
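Rab9 promoter-driven luciferase in stably transfected Huh7 cells; 1500 cells/well rested 2 h, exposed to compound in DMSO for 24 h at 37 °C, 5% CO2. Luminescence read 10 min after adding luciferase reagent at ambient temperature.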
ELG1 DNA repair: ELG1-dependent DNA repair inhibition; AID 504467; HEK293T ELG1-luciferase reporter, luminescence, 16 h; DNA damage induced by 5-fluorouridine; Potency, µM (series often up to 46.1 µM), for the others: top-dose activity change, negative = inhibition, usual class: inhibitors; 330,000 compounds, 2.3% hits; also: % is scaled to controls: 0 for no effect and ±100 for the full control effect; nearly all actives have a fitted effect of over 55% in size
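Overnight (16 hr) co-exposure of 2,000 cells/well to 5-fluorouridine and compound at 37 °C preceded detection. Luciferase was quantified via ONE-Glo luminescence; loss of signal denotes inhibition.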
SMN2 splice up: enhancers of SMN2 splice variant expression; HEK293 SMN2-luciferase splicing reporter, luminescence, 30-36 h; Potency, µM (highest dose often 46.1 µM), without a hit: at the highest dose activity change, positive = activation, hits mostly activators; 210,000 compounds, 2.8% hits; AID 1458; also: % of control where 0% means no effect; nearly all actives have a fitted effect of over 55% in size
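qHTS luciferase splicing reporter: luminescence rises when SMN2 exon 7 is included in transfected HEK293 cells. Compound exposure lasted 30-36 h at 37C, with 4.5 mM final sodium butyrate as control, followed by a ONE-Glo read.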
FLuc counter: firefly luciferase modulation, counter-screen for miR-21 project. 360,000 compounds, 6.9% hits. P08659. purified FLuc, Km substrates, luminescence inhibition. Potency, µM (titrated, usually from 57.5 µM), for inactives: at the top dose activity change, negative = inhibition, usual class: inhibitors. AID 588342;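 also: plate controls were vehicle for no effect and reference inhibitor for full effect; nearly all actives have a fitted effect of over 55% in size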
Target sequence (P08659 whole entry, looked up): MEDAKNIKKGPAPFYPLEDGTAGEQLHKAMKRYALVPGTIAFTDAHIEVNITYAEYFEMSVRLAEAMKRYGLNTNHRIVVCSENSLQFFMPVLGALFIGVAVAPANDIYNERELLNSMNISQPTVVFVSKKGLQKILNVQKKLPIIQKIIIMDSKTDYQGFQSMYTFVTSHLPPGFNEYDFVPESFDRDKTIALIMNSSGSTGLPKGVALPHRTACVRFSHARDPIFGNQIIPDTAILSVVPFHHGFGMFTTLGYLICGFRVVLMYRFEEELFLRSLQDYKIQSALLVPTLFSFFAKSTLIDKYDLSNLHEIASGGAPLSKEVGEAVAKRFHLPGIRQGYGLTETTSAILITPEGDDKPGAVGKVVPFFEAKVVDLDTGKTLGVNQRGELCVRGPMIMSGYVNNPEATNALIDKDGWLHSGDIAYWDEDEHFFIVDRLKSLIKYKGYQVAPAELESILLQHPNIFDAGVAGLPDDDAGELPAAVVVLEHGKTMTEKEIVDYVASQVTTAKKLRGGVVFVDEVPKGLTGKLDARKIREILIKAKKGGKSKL
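Purified P. pyralis luciferase (10nM final) with 10uM D-luciferin and 10uM ATP (Km levels) in 50mM Tris acetate pH 7.5, 10mM Mg acetate, 0.01% Tween-20, 0.05% BSA; qHTS 6-point titration, ~60 µM downward; luminescence read.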
Starred values were filed as active, the others as inactive; ? = inconclusive; nt = no result given; [ ] = remark or other dose. Calls follow the shape of the dose curve; as a rule, active = well fitted curve in the direction sought with a large enough effect; inconclusive = small, poorly fitted or top-dose-only effect, or another doubt; inactive = no such curve, though single readings can be large; an effect the other way counts as inactive or inconclusive. Potency is read from the fitted curve at half-maximal effect.

SMILES	NPC1 promoter act	ELG1 genotox	Rab9 promoter act	ELG1 DNA repair	SMN2 splice up	FLuc counter
CC(C)c1ccc(/C=N/NC(=O)c2c(Cl)cnn2C)cc1	3.16µM*	18.4µM*	2.82µM*	?	8.91µM*	0.675µM*
COc1cc(C)ccc1OCCOc1cc(C)ccc1Cl	4.4%	-1.8%	-4.1%	3.5%	nt	13.5µM*
Cc1cc(N(C)/N=C/c2ccccc2)nc(-c2ccccc2O)n1	-1.4%	-8.0%	-1.2%	-11.3%	nt	-15.4%
O=C(/C=C/c1ccccc1[N+](=O)[O-])NCc1ccc(Cl)cc1	-1.8%	-2.1%	-3.5%	-6.5%	-9.5%	-2.8%
Cc1cccc(NC(=O)c2ccc3c(Cl)c4c(nc3c2)CCCC4)n1	1.12µM*	2.91µM*	0.562µM*	?	3.16µM*	0.675µM*
CN(Cc1ccccc1)C(=O)c1ccc(NC(=O)Cc2cccc(NC(=O)C3CCCN(C(=O)C4CCCC4)C3)c2)cc1 (centres undefined)	3.9%	-4.1%	-9.0%	?	nt	-16.0%
Clc1ccc(-c2nc3ccccn3c2CN2CCOCC2)cc1	1.5%	5.5%	-7.1%	-8.0%	7.2%	-13.0%
COC(=O)C1CN(C(=O)COc2ccccc2)c2ccccc2O1 (centres undefined)	-0.8%	0.5%	0.4%	11.2%	nt	4.1%
CCCCc1nc2c(c3c1C[C@H](C)OC3)CN(C(=O)Nc1ccc(OC)cc1)CC2	nt	nt	nt	nt	-0.6%[9.22 µM]	nt
C=CCn1c(CCNC(=O)c2ccc(Cl)c(Cl)c2)nnc1SCCOc1ccc(OC)cc1	2.4%	-10.1%	0.3%	16.4µM*	-37.9%	-5.7%
CC(=O)C[C@@H](O)CC(=O)[C@H]1OC(=O)[C@H](C)CCCCc2ccccc21	nt	-0.4%	nt	4.7%	nt	nt
COc1cccc(N=Nc2c(C)[nH]n(-c3ccccc3)c2=O)c1	?	?	?	?	nt	10.7µM*
Nn1c(-c2ccccc2)nc2cc(Cl)ccc2c1=O	0.9%	2.0%	-1.6%	-8.6%	nt	5.4%
O=C(CCC(=O)c1cccs1)Nc1ccc(N2CCCCC2)cc1	10.8%	12.6%	11.0%	7.1%	-5.6%	19µM*
COc1ccc(-c2cc3nc4c(c(=O)n3[nH]2)CCC4)cc1	?	?	2.82µM*	?	10µM*	4.26µM*
N#CCCCS(=O)(=O)c1nnnn1C1CCCCC1	nt	nt	nt	nt	11.5%	nt
CC(=O)N1CCCC1c1nc2ccccc2n1Cc1cccc(C)c1 (centres undefined)	nt	nt	nt	nt	nt	-0.8%
COCc1nn2cc(-c3ccc(C)cc3)nc2s1	nt	nt	nt	nt	2.51µM*	1.35µM*
CC(=O)c1ccc(Nc2nc(C)cc(C)n2)cc1	?	?	?	?	nt	26.9µM*
O=C(Nc1ccc(Cl)cc1)Nc1nnc(SCc2ccc(Cl)cc2)s1	-1.2%	-0.6%	-12.7%	-23.2%	-13.9%	4.0%
C=CCn1c(COc2ccccc2F)nnc1SCCN1C(=O)c2ccccc2C1=O	-4.3%	-0.2%	1.1%	-28.2%	2.5%	4.2%
COc1ccc(C(=O)CC(=O)c2ccc(C(C)(C)C)cc2)cc1	nt	nt	nt	nt	-10.8%	nt
Cc1sc(NC(=O)C2CCCCC2C(=O)O)c(C(N)=O)c1-c1ccccc1 (centres undefined)	1.58µM*	?	3.55µM*	?	-24.2%	3.38µM*
O=C(CCN1C(=O)C2C3CCC(C3)C2C1=O)OCC(=O)c1ccccc1 (centres undefined)	-0.8%	0.2%	-1.8%	3.0%	nt	13.5µM*
O=C(CS(=O)(=O)c1ccc(Cl)cc1)NCc1ccccc1	-2.2%	-1.2%[9.26 µM]	-3.6%	3.5%	nt	2.0%
SMILES	NPC1 promoter act	ELG1 genotox	Rab9 promoter act	ELG1 DNA repair	SMN2 splice up	FLuc counter
Brc1ccc(C2=Nc3ccccc3C(c3ccncc3)=NN2)cc1	-1.5%	3.0%	-1.4%	2.8%	nt	-10.2%
COc1cccc(/C=N/Nc2c(Cl)cncc2Cl)c1O	?	10.7%	27.6%	?	nt	9.53µM*
Cc1cccn2c(=O)cc(COc3ccc(NC(=O)COc4ccc(F)cc4)cc3)nc12	nt	nt	nt	nt	nt	3.1%
Cc1cnn(C(=O)c2cc(-c3ccccc3)nc3ccccc23)c1	1.7%	-3.0%	7.6%	-1.2%	7.3%	16.9µM*
Cc1ccc(N2CC(C(=O)N/N=C/c3c(F)cccc3Cl)CC2=O)cc1 (centres undefined)	-0.6%	3.0%	0.8%	9.2µM*	nt	-0.2%
Cc1ccc(NC(=O)CCC(=O)c2cccs2)cc1	-0.5%	8.9%	-3.4%	12.5%	-23.5%	10.7µM*
Cc1ccc(S(=O)(=O)c2nc(-c3cccs3)oc2SCc2ccc(F)cc2)cc1	nt	nt	nt	nt	5.6%	2.6%
O=C(c1ccc2c3n(nc2c1)-c1ccc(Cl)cc1CO3)N1CCCCC1	2.24µM*	?	1.78µM*	?	nt	5.36µM*
CC(C)[C@H](NC(=O)c1ccccc1F)C(=O)NC1CCCCCCC1	nt	-0.2%	nt	0.0%	nt	nt
O=C(Nc1ccc(Br)cc1)C1CCN(S(=O)(=O)c2cccc3nsnc23)CC1	nt	nt	nt	nt	-12.4%	2.1%
O=C(O)c1ccc(CSc2nnc(-c3ccc(Cl)cc3)o2)cc1	-3.6%	8.5%	-1.0%	18.0%	nt	16.9µM*
CCN(CC)c1ccc(NC(=S)NC(=O)c2cccs2)cc1	?	7.9%	0.562µM*	?	nt	15.1µM*
CCNC(=S)N/N=C/c1sc(N2CCCCC2)nc1-c1cccs1	26.1%	?	?	?	nt	1.9µM*
COC1=CC(=O)C[C@@H](C)[C@]12Oc1c(Cl)c(OC)cc(OC)c1C2=O	1.2%	?	4.8%	9.3%	-12.1%	2.1%
O=C(N/N=C/c1cccc(F)c1)c1cc(-c2ccco2)nc2ccccc12	0.6%	7.8%	5.8%	?	?	0.536µM*
COC(=O)C(C(C)=O)C1c2ccccc2C=C(C)N1C(=O)OC (centres undefined)	nt	nt	nt	nt	-2.8%[9.22 µM]	nt
Fc1ccc(F)c(C2=NNC(=NCC3CCCO3)SC2)c1 (centres undefined)	?	13.6%	2.24µM*	2.6%	?	?
CCC(C)NC(=O)c1ccc2c(SCC(=O)O)c3c(nc2c1)CCCC3 (centres undefined)	-0.9%	1.2%	0.9%	2.0%	-10.4%	?
Cn1c(-c2ccc3ccccc3n2)[n+](C)c2ccccc21	-12.4%	-2.5%	-31.3%	?	nt	21.3µM*
O=C1CCCc2nc(N3CCc4ccccc43)ncc21	3.16µM*	3.26µM*	1.58µM*	?	12.6µM*	2.69µM*
COc1ccc(Nc2cc(C(=O)NCCCN3CCOCC3)c3ccccc3n2)cc1	-1.8%	-5.2%	-1.1%	-0.7%	nt	?
Cc1ccc(NC(=O)CNCc2ccccc2)c(Br)c1	14.6%	?	23.2%	?	3.1%	?
Cc1ccc(-c2cc(C(=O)Nc3c(C)n(C)n(-c4ccccc4)c3=O)[nH]n2)c(O)c1C	0.1%	-2.9%	-3.9%	?	nt	?
